hERG WT inh = inhibitors of human wildtype KCNH2 potassium channel. U2OS, BacMam KCNH2, thallium flux FluxOr; stronger effect = lower value. activity change, % at 1.84 µM. 340,000 compounds, 0.37% hits;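 active means maximum activity change below -70%; inconclusive means maximum activity change between -70% and -50%; inactive means maximum activity change above -50%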
Target sequence (Q12809 whole entry, looked up): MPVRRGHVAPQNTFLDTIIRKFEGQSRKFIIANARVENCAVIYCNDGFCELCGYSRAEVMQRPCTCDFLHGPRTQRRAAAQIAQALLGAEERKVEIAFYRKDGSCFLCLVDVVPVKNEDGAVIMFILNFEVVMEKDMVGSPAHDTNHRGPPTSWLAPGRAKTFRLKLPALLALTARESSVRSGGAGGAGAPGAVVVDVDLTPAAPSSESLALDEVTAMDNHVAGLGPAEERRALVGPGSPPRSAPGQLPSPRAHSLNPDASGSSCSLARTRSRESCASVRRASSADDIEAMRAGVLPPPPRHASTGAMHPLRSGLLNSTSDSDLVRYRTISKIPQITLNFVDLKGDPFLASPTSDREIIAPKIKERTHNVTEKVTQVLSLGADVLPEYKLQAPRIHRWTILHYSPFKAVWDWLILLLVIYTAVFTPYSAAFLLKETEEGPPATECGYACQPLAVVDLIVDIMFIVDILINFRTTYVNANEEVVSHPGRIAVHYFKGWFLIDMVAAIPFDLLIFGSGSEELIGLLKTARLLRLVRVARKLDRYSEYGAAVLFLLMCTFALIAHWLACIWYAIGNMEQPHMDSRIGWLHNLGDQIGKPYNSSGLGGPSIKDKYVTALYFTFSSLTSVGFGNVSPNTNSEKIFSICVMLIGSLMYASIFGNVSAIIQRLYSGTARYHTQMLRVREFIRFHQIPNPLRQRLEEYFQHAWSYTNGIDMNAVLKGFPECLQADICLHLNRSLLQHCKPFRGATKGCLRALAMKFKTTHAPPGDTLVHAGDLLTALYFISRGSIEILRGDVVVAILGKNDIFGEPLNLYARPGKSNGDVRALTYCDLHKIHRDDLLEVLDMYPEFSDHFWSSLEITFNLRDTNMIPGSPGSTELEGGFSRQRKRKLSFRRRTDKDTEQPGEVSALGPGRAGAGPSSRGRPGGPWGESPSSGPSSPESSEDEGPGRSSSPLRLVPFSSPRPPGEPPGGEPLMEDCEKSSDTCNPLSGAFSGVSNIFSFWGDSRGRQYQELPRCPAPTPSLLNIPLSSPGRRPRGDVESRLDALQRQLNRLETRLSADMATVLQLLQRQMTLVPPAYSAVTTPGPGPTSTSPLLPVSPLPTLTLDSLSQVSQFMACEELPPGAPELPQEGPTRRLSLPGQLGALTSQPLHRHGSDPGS
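U2OS cells transduced with wild-type KCNH2 virus are loaded with FluxOr dye for 45 min, and thallium flux is measured in kinetic reads before and after stimulation buffer. Rate constants are normalized to DMSO controls.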
Akt phos inh = blocks phosphorylation of Akt; 360,000 compounds, 0.32% hits; Neuro2A IGF-stimulated pAkt S473 HTRF, 20 min; stronger effect = lower value; activity change, % for hits at 50 µM; in the data active means activity change below about -80%; inconclusive means mostly about -51% to -80%
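Single-point screen (50 µM final compound) in Neuro2A cells stimulated 20 min with 6 nM IGF at 37 deg C. After lysis, Ser473-phosphorylated Akt read by HTRF (ex 330 nm, em 615/665 nm) as the 665/615 ratio.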
gsp agonist = gsp mutant agonism; 340,000 compounds, 0.13% hits; gsp mutant cells, cAMP HTRF, 30 min; Potency, µM (top dose mostly 76.9 µM), actives largely listed as activators; active means well fitted activation curve with a large enough effect; inconclusive means small, poorly fitted or top-dose-only effect, or another doubt; inactive means no such curve, though single readings can be large or run the other way; cell line not stated here;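 further: phosphodiesterase inhibitor Ro 20-1724 added with compounds to block cAMP breakdown; nearly all actives have a fitted effect of over 60% in size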
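Cells stably selected in G418 were plated at 2000/well, grown 16-24 hr, then given compounds in DMSO with the PDE inhibitor […] (300 uM solution added) for 30 min at 37C; cAMP was read by HTRF.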
gsp antagonist = gsp mutant antagonism. AID 624288. 340,000 compounds, 0.4% hits. Potency, µM (doses to about 76.9 µM), actives largely listed as inhibitors. gsp-mutant cells, cAMP HTRF, 30 min; calls by dose curve; cell line not stated here;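 further: intracellular cAMP measured with PDE inhibitor Ro 20-1724 present during compound exposure; nearly all actives have a fitted effect of over 65% in size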
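Cells, 2000/well, grown 16–24 h in DMEM 10% FBS with 0.5 mg/ml G418, then compounds plus […] (300 uM addition stock), 30 min at 37C. cAMP read by HTRF (cAMP-d2 and anti-cAMP antibody-K in lysis buffer) after 30 min RT.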
Glioma ERSR ind = induces the endoplasmic reticulum stress response in human glioma cells; U87-MG GRP78 promoter luciferase reporter, 16 h; Potency, µM, hits mostly activators; 420,000 compounds, 0.02% hits; active means well fitted activation curve with a large enough effect; inconclusive means small, poorly fitted or top-dose-only effect; inactive means no such curve, though single readings can be large or run the other way; further: series mostly up to about 76 µM; nearly all actives have a fitted effect of over 35% in size
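ERSR induction read as luciferase luminescence (Bright-Glo, 10 min at room temperature) in stably transfected human U87-MG glioma cells exposed to compounds for 16 h, using GRP78 as sensor.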
KCNH2 3.1 inh = blocks the human KCNH2 3.1 channel isoform. U2OS KCNH2 3.1, thallium flux FluxOr; stronger effect = lower value. 340,000 compounds, 0.95% hits. activity change, % (tested at about 1.8 µM);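 active means maximum activity change below -70%; inconclusive means maximum activity change from -70% to -50%; inactive means maximum activity change above -50%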;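 further: thallium influx rate constant from kinetic fluorescence after stimulation buffer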
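Thallium flux read-out: FluxOr dye with Red40 quencher in HBSS/HEPES, 45 min at RT. Rate constants from kinetic reads were normalized to positive and negative DMSO controls. Cells: U2OS virally expressing the 3.1 isoform.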
Of the large screens only hits and unclear results are named; the others gave an inactive call. Only some compounds are listed: those with a hit (about 1.6% of all), similar ones and a draw of the others.

CCC(C)N(C)Cc1cccc(C2(O)CCN(S(=O)(=O)c3ccc(F)c(C)c3)CC2)c1 (stereo not given)	KCNH2 3.1 inh -100
COc1cccc(CNC(=O)c2c(OC)cc(=O)n3c2CCN(C(=O)c2cc(F)cc(F)c2)CC3)c1	none (no result: hERG WT inh, Akt phos inh, gsp agonist, gsp antagonist, KCNH2 3.1 inh)
FC(F)(F)c1nc2nc(Cl)c(Cl)nc2[nH]1	KCNH2 3.1 inh -70.5 (no result: gsp antagonist)
CC1CCN(c2nnc(-c3ccccc3)c3ccccc23)CC1	gsp antagonist inconclusive
Cc1nonc1NC(=O)c1ccc(Cl)c(S(=O)(=O)N2CCCCC2)c1	Akt phos inh -98%
COc1ccc(C(=O)Nc2ccc(Cl)c(S(=O)(=O)N3CCOCC3)c2)cc1	gsp antagonist inconclusive
S=C(NCC1CCCO1)N1CCN(c2nc(-c3ccc(Cl)cc3)cs2)CC1 (stereo not given)	gsp antagonist 50µM
COC(=O)Sc1nc(N2CCOCC2)c2c(c1C#N)CC(C)(C)OC2	gsp agonist 14µM
COC(=O)c1ccc(CNC(=O)CSc2nnc(COc3ccccc3)n2C)o1	Akt phos inh -110%
Cc1cccc(NC(=O)c2ccc(COc3ccc(Cl)cc3Cl)o2)n1	Akt phos inh -128%
CCC(=O)C(Cc1ccccc1)(Cc1ccccc1)CC(C)N(C)C (stereo not given)	none (no result: hERG WT inh, Akt phos inh, gsp agonist, gsp antagonist, KCNH2 3.1 inh)
CCC1CN(CCNC(=O)c2cccc(N3CCCC3=O)c2)Cc2cc(OC)ccc2O1 (stereo not given)	none (no result: hERG WT inh, Akt phos inh, gsp agonist, gsp antagonist, KCNH2 3.1 inh)
Cc1ccc(-c2nnc(N3CCN(C(=O)COc4cccc(C)c4)CC3)c3ccccc23)cc1	gsp antagonist inconclusive
Cc1ccc(C(=O)Nc2nc(-c3ccc4c(c3)OCCO4)cs2)o1	gsp agonist inconclusive (no result: gsp antagonist)
CCc1ccc2[nH]c(C(=O)N(C)c3ccc(F)cc3F)cc2c1	KCNH2 3.1 inh -71
COC(=O)CN1C(c2cccc(Cl)c2)=Nc2ccc(Cl)cc2C1c1ccccc1 (stereo not given)	none
FC(F)(F)C(F)(F)C(F)(F)c1nc2nc(Cl)c(Cl)nc2[nH]1	gsp agonist inconclusive (no result: gsp antagonist)
Cc1cccc(C)c1NC(=O)CN(C)S(=O)(=O)c1ccc(-c2ccc(=O)[nH]n2)s1	KCNH2 3.1 inh -177
CCCCNc1c(-c2ccc(SC(C)CC)c(OC)c2)nc2ccc(Cl)cn12 (stereo not given)	hERG WT inh -238
O=C(Nc1nc2ccccc2s1)c1ccc(OCC2CCCO2)cc1 (stereo not given)	gsp antagonist 32µM
C=CCn1c(-c2cccc(Cl)c2)n[nH]c1=S	Akt phos inh -109%, gsp agonist inconclusive
CCOc1ccc(N(CC(=O)N/N=C/c2ccccn2)S(=O)(=O)c2ccc(Cl)cc2)cc1	KCNH2 3.1 inh -81
COc1cc(NC(=O)c2cc(-c3ccccc3)on2)cc(OC)c1OC	none
CC(C)(C)OC(=O)NCCCCCNC(=O)c1nc[nH]c1C(=O)NCc1ccc(CNC(=O)OC(C)(C)C)cc1	gsp antagonist 39.8µM (no result: gsp agonist)
CCN(CC)S(=O)(=O)c1ccc(C(=O)OCCNC(=O)c2cccnc2)cc1	gsp agonist 32µM
CCOc1ccc(N(CC(=O)NCCSc2ccccn2)S(=O)(=O)c2ccc(Cl)cc2)cc1	none
COc1ccc(/C=C/c2nc(C#N)c(NCc3ccc(C)cc3)o2)cc1OC	none (no result: hERG WT inh, Akt phos inh, gsp agonist, gsp antagonist, KCNH2 3.1 inh)
FC(F)Oc1ccc(NC(=S)NCc2nc3ccccc3[nH]2)cc1	KCNH2 3.1 inh -85
O=C(c1ccc([N+](=O)[O-])cc1)N1CCN(C(=O)C2CCCCC2)CC1	KCNH2 3.1 inh -71.1
Cc1cccc(NC(=O)c2ccc(COc3ccccc3)o2)n1	none
c1ccc(CNc2nc(N3CCN(Cc4ccccc4)CC3)nc3ccccc23)cc1	KCNH2 3.1 inh -104
CCCCNc1c(-c2ccc(SC(C)CC)c(OC)c2)nc2ccc(C)cn12 (stereo not given)	gsp agonist inconclusive, gsp antagonist inconclusive
CCOc1ccc(C(=O)Nc2ccc(NC(=O)c3ccco3)c(Cl)c2)cc1Br	KCNH2 3.1 inh -81
O=C(N/N=C/c1ccc(O)cc1)c1cc(-c2ccccc2)nc2ccccc12	none
O=C(CSc1ccncc1)NCC1Cc2cccc(-c3cncnc3)c2O1 (stereo not given)	none (no result: hERG WT inh, Akt phos inh, gsp agonist, gsp antagonist, KCNH2 3.1 inh)
CC(=O)Nc1ccc(Oc2ccc(S(=O)(=O)N3CCCC3)cn2)cc1	none
CCc1nc2cc(C(=O)N3CCC[C@H]3CO)cc(NC(=O)c3ccccc3OC)c2n1C	none (no result: hERG WT inh, Akt phos inh, gsp agonist, gsp antagonist, KCNH2 3.1 inh)
COc1ccc(N(CC(O)Cn2c(C)nc3ccccc32)S(=O)(=O)c2ccccc2)cc1 (stereo not given)	none
C=C(C)C1CC=C(C)/C(=N/NC(=O)c2ccc(NC(=O)CCC)cc2)C1 (stereo not given)	KCNH2 3.1 inh -87
C[C@@H]1OC(O[C@H]2[C@H](Oc3cc(O)c4c(=O)c(O)c(-c5ccc(O)cc5)oc4c3)O[C@H](CO)[C@@H](O)[C@@H]2O)[C@H](O)[C@H](O)[C@H]1O (stereo not given in full)	none (no result: hERG WT inh, Akt phos inh, gsp agonist, gsp antagonist, KCNH2 3.1 inh)
CC(=O)Nc1ccc(S(=O)(=O)N2CCC(C(=O)NCCc3c[nH]c4ccccc34)CC2)cc1	KCNH2 3.1 inh -133
O=C(Nc1cccnc1)c1ccc(Cl)c(S(=O)(=O)N2CCOCC2)c1	none
CCC1(C2CCN(Cc3ccccc3Cl)CC2)NC(=O)N(CC2COc3ccccc3O2)C1=O (stereo not given)	none (no result: hERG WT inh, Akt phos inh, gsp agonist, gsp antagonist, KCNH2 3.1 inh)
CN1CCC(N(C)C(=O)c2ccc(Cl)c(S(=O)(=O)N3CCOCC3)c2)CC1	hERG WT inh -194, KCNH2 3.1 inh -150
COc1ccc(OC)c(CN2CCN(Cc3ccc(OC)c(OC)c3OC)CC2)c1	none (no result: gsp antagonist)
CCCCCCSc1ccc(-c2nc3ccc(Cl)cn3c2NCCCC)cc1OC	none (no result: gsp agonist)
Cc1cccc(S(=O)(=O)N2CCCc3ccccc32)c1	none
O=C(NCCOC(=O)c1ccc([N+](=O)[O-])cc1)c1cccnc1	gsp agonist 18µM
N#Cc1c(-c2ccc([N+](=O)[O-])cc2)nc2n(c1=O)CCS2	gsp agonist 14µM
O=C1c2ccccc2C(=O)N1CCCc1nc(-c2ccccn2)no1	KCNH2 3.1 inh -100
Cc1ccc(C)c(N2CCN(C(=O)C34CC5CC(C3)CC(n3nnc(C)n3)(C5)C4)CC2)c1	gsp antagonist 39.8µM
Cc1nc2ccccc2c2oc(C(=O)NCC3COc4ccccc4O3)cc12 (stereo not given)	gsp agonist inconclusive, gsp antagonist 40µM
CCOC(=O)C1=C(C)NC(C)=C(C(=O)OCCNC(=O)c2cccnc2)C1c1cccc([N+](=O)[O-])c1 (stereo not given)	none
COc1cccc(CNC(=O)CCC2CCCN(C(=O)CCC(F)(F)F)C2)c1 (stereo not given)	none
CCC(=O)N1c2ccc(S(=O)(=O)N3CCN(c4ccc([N+](=O)[O-])cc4)CC3)cc2CC1C (stereo not given)	KCNH2 3.1 inh -99 (no result: Akt phos inh)
COc1ccccc1C1CN(CCNC(=O)c2ccc3c(c2)OCCO3)Cc2ccccc2O1 (stereo not given)	none (no result: hERG WT inh, Akt phos inh, gsp agonist, gsp antagonist, KCNH2 3.1 inh)
O=C(CCN1CCCCC1)N1CCc2c([nH]c3ccccc23)C1c1cccnc1 (stereo not given)	hERG WT inh inconclusive, KCNH2 3.1 inh -73
CCOC(=O)N1CCN(C(=O)c2cc(COc3ccc(OC)cc3Cl)on2)CC1	gsp antagonist 35µM
COc1ccccc1NC(=O)CSc1nc(=O)n2cc(C)ccc2n1	gsp agonist 18µM
